Reference: the supplement of paper PMC3334620
Whole data set: some 33,000 sequences, median “E-score (-0.5 to 0.5)” near -0.035, cut for the highest 2% near 0.34. This is one part of a sample in which the highest values are shown more often than they occur.

Biological target: T1, Mot3 (UniProt P54785)
T1 sequence: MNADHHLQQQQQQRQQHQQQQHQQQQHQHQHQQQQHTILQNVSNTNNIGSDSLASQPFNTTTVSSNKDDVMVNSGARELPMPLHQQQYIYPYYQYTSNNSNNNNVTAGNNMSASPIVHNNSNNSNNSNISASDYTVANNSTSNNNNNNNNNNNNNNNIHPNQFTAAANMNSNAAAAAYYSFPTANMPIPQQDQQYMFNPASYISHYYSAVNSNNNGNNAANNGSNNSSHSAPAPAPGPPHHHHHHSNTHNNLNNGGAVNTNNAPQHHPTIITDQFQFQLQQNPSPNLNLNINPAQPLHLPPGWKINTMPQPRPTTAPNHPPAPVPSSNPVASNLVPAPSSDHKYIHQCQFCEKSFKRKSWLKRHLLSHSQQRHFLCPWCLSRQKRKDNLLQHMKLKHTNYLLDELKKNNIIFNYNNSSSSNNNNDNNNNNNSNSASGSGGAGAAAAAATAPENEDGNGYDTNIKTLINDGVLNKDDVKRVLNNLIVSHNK
Assay: PBM E-score (8-mer binding enrichment) (E-score (-0.5 to 0.5)); higher = stronger / more preferred TF binding
Details: protein concentration: 200 nM; construct: GST-full length
Procedure: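 Universal 'all 10-mer' protein binding microarrays (Agilent AMADID 015681) probed with GST-tagged S. cerevisiae TFs (full-length or DBD) made by in vitro transcription/translation (PURExpress), about 100-200 nM. Bound TF was detected with fluorescent anti-GST. Each ungapped 8-mer (which stands for itself and its reverse complement) is scored by the PBM enrichment score (E-score), a modified Wilcoxon-Mann-Whitney statistic from -0.5 to +0.5, computed with the Universal PBM Analysis Suite. Scale: above 0.35 generally sequence-specific binding.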

Sequence | PBM E-score
GTTCCTAA | 0.431
GACATGAC | 0.175
GGAGGCAA | 0.437
CAGGTCGC | -0.225
GCAGACAC | -0.00428
GAATACAA | 0.214
TACAGGCA | 0.484
GACATACA | 0.218
CTGCAGGA | 0.291
AGGTACGG | 0.39
ACGGTTTG | -0.0879
CAATTGAA | -0.0107
ATGCGTGG | -0.214
AATAGGTG | 0.0976
GCCAGGAA | 0.124
ATAAAGGC | 0.186
GGCCTGAA | -0.277
ATTAGGCG | -0.0797
GCTGTGAC | -0.128
GCCGCTAA | -0.0753
CCTATTAA | 0.273
ACCGAGAC | 0.0166
CAGTGTAA | 0.225
GGTGTGTA | 0.335
AAGCTATA | -0.00123

Sequence | PBM E-score
GGTAGGGA | -0.104
CTTTGTAA | 0.355
CTCCGAAC | -0.132
TCATTACA | 0.359
ACATGAAG | 0.344
ACATGTCT | 0.235
ACGTACCT | 0.292
AAGTTTAA | 0.068
ACATGCGT | 0.341
ATTTCCTA | 0.371
CATTTACA | 0.363
CTTACGCA | 0.301
GGGCACAC | 0.178
GTTGCCCA | 0.103
ATTCCTGA | 0.136
CCCAGGAG | -0.207
GGGCGTGA | -0.066
CCACGATA | -0.107
TCCTCCAA | -0.0985
CTGCCTTC | 0.2
CACAGGCA | 0.482
AGGAGTGC | -0.146
AGAAACTA | -0.0831
TACACAAA | 0.369
TAAACATA | 0.284

Sequence | PBM E-score
CGAACTAA | 0.031
AAACATGT | 0.374
CCACTACG | -0.0192
AGCGTGAA | -0.0361
AAGGCAGC | 0.276
CGTGTTTA | 0.346
CTTTTACA | 0.345
CTGGCCCA | -0.265
AAGCACCG | -0.206
GCTTAACA | 0.229
ATCTGAAC | -0.219
GTAGGATA | 0.185
AGGAACTG | 0.413
AATGTAAG | 0.201
ACACCTTG | 0.193
CTGTTTTA | 0.0859
GCCATGTA | 0.383
AAGCCTTA | -0.147
ACGTGTAA | 0.414
ACTGAGGC | -0.119
TATCAATA | 0.134
GTGTTTTA | 0.219
TAGCACGA | -0.0559
ACACAAGT | 0.164
CCATCTCA | -0.228

Sequence | PBM E-score
ATCCATCA | -0.0789
AGGTACTC | 0.333
CGCCCAAG | -0.105
GTTAGCCA | -0.136
CAAGCAGC | -0.0458
GGGAGGCA | 0.364
CGTGCTTC | 0.0855
AAGTGCCA | 0.0649
GATGTCAA | 0.144
ACTCCAAG | -0.0115
GTATGTGA | 0.0776
ACCGTGTG | 0.175
CAGTGGCG | -0.266
ATACACGC | 0.37
CAAAGGAG | -0.0795
AACATGTA | 0.42
ACCAGGCT | -0.06
ATGAACGC | 0.145
CGCCTTAA | 0.323
CGAGACCC | -0.0978
AGGTACAC | 0.366
CGCACCGA | -0.27
GAACTCGC | -0.0603
GTGAGCCA | -0.12
ATATGTTA | 0.284

Sequence | PBM E-score
CTTTTTAC | 0.21
GGCGCATA | -0.113
AATAGGCA | 0.479
ACAAGGCT | 0.111
CTAGTTTC | -0.178
CATGTAAG | 0.398
TAACACAA | 0.332
ACAAGGCC | 0.0968
ACAGTCAT | -0.0548
CTCGTGTC | 0.184
ATCACATG | 0.195
AGAGCTAT | 0.00577
CCGAACAC | -0.0162
CCGTATAG | -0.208
GTGCGATA | -0.123
ACCCGCAA | -0.0644
AAGGCATA | 0.321
TCCAGGGA | -0.212
ACATTAGT | 0.187
GACAGGAC | -0.231
CTACATTC | 0.0249
TAAGGCTA | 0.129
CCTTAACA | 0.315
ACAGCCGT | -0.24
ATAGGAAG | -0.0193

Sequence | PBM E-score
TCAGGAGA | -0.0813
CACATACA | 0.239
AGCATGTG | 0.179
CGTACATA | 0.305
CGTGTCAA | 0.342
ATCAGGCC | -0.0425
AATTGCCG | -0.145
GAGAAGTA | -0.0782
TACCTAGA | 0.252
TGAAGGCA | 0.483
CTGTGTAA | 0.41
CTTGTGTA | 0.333
GTGAGGCA | 0.353
TAGGCACA | 0.491
AAATTACG | 0.249
CCACACCC | -0.133
AATTTCCC | -0.164
ACCTCAGC | -0.124
AGCAGGTC | -0.0131
TACACACA | 0.385
GTCACCTA | -0.0234
GGCACGTA | 0.363
AAGTTCCC | -0.309
ATTACAAC | 0.286
GTGTGCAA | 0.128

Sequence | PBM E-score
CCGTTGAG | -0.213
GCTAAATA | 0.0782
GCCGTGCC | 0.346
GCGTAGAA | 0.232
CTGTGGCC | -0.0368
AGAGCACC | -0.233
ACAACACA | 0.337
ACGCTCAG | -0.226
AAGGTAAG | 0.27
AGGGACTG | -0.226
CGGCAAGA | -0.115
CGCGCCAA | -0.0132
CGAAGTAA | 0.174
ATCTCCGA | -0.0589
GTTCGCCA | -0.103
GGTACTCA | 0.0108
GTCTGATA | 0.0245
CTAGGAAG | -0.108
ATTAGCCA | -0.147
ACGTGTCT | 0.14
CCAAATAG | 0.00768
GATGTAAC | 0.175
